# What was measured:
# [1] = tested on: Vero E6 infected with SARS-CoV-2; test: morphology score (similarity to uninfected cells); higher = more like uninfected cells; settings: 24 h
# [2] = tested on: Vero E6 infected with SARS-CoV-2; test: SARS-CoV-2 infection rate relative to infected DMSO; higher = more infection, active = 60 or less; settings: 24 h
SMILES,morphology score [1],SARS-CoV-2 infection rate [2]
O=P(O)(O)C(O)(Cn1ccnc1)P(=O)(O)O [zoledronic-acid] (10 µM),0.0372,116% (inactive)
O=C(NN1C(=O)[C@@H]2[C@@H]3C=C[C@@H]([C@H]4C[C@@H]34)[C@@H]2C1=O)c1ccc(C(F)(F)F)cc1 [tecovirimat] (10 µM),-0.108,102% (inactive)
O=C(Nc1cccnn1)N1CCC(=Cc2cccc(Oc3ccc(C(F)(F)F)cn3)c2)CC1 (10 µM),0.00817,104% (inactive)
O=C1C[C@@H](c2ccc(O)cc2)Oc2cc(O)cc(O)c21 [naringenin] (10 µM),0.0218,98.5% (inactive)
[Cl][Ru-]([Cl])([Cl])[Cl].[Na+].c1ccc2[nH]ncc2c1.c1ccc2[nH]ncc2c1 (10 µM),0.443,43% (active)
O=C(c1ccc(Cl)o1)N1CC2CNCC2C1 (stereo not given) (10 µM),0.187,105% (inactive)
CC(=O)Nc1ccc(C(=O)O)cc1 [acedoben] (10 µM),0.0304,102% (inactive)
COC(=O)C1=C(C)NC(C)=C(C(=O)OC2CCCN(Cc3ccccc3)C2)C1c1cccc([N+](=O)[O-])c1 (stereo not given) [benidipine] (10 µM),0.0303,102% (inactive)
C[N+]1(C)[C@@H]2CC[C@H]1C[C@@H](OC(=O)C(CO)c1ccccc1)C2 (stereo not given in full) [methylatropine-nitrate] (10 µM),0.131,104% (inactive)
O=C(/C=C/c1ccc(O)c(O)c1)OCCc1ccccc1 [caffeic-acid-phenethyl-ester] (10 µM),-0.0125,79% (inactive)
CC1(C)CC(=O)c2c(C(F)(F)F)nn(-c3ccc(C(N)=O)c(N[C@H]4CC[C@H](O)CC4)c3)c2C1 (10 µM),0.196,102% (inactive)
Cn1nnnc1SCC1=C(C(=O)O)N2C(=O)[C@@H](NC(=O)[C@H](OC=O)c3ccccc3)[C@H]2SC1 [cefamandole-nafate] (10 µM),0.0598,102% (inactive)
Cc1cc(C)c(S(=O)(=O)Nc2cccc(C(F)(F)F)c2)c(C)c1 (10 µM),0.152,108% (inactive)
COc1ccccc1N1CCN(CCN(C(=O)C2CCCCC2)c2ccccn2)CC1 (10 µM),0.0947,118% (inactive)
Cc1oc(=O)oc1CN1CCN(c2cc3c(cc2F)c(=O)c(C(=O)O)c2n3C(C)S2)CC1 (stereo not given) [prulifloxacin] (10 µM),0.197,97% (inactive)
COC[C@H]1OC(=O)c2coc3c2[C@@]1(C)C1=C(C3=O)[C@@H]2CCC(=O)[C@@]2(C)C[C@H]1OC(C)=O [wortmannin] (0.833333 µM),0.26,79.5% (inactive)
CNC(=O)c1cc(Oc2ccc(NC(=O)Nc3ccc(Cl)c(C(F)(F)F)c3)c(F)c2)ccn1 [regorafenib] (0.833333 µM),0.0372,110% (inactive)
C/C(=N\Nc1nnc2c(n1)[nH]c1c(C)cccc12)c1ccccn1 (10 µM),0.01,107% (inactive)
Clc1cccc(-n2nnnc2NCc2ccccc2Oc2ccccn2)c1Cl (10 µM),-0.0586,110% (inactive)
O=C(Nc1ccccc1C(=O)Nc1ccc(CCO)cc1)c1ccc([N+](=O)[O-])cc1 (10 µM),-0.0336,112% (inactive)

SMILES,morphology score [1],SARS-CoV-2 infection rate [2]
CCCCCCCCCCCCCCCCCC(=O)OC[C@@H](O)[C@H]1OC[C@H](O)[C@H]1O [sorbitan-monostearate] (10 µM),0.0535,97.5% (inactive)
COc1ccc2cc(OCC3(C(=O)O)CN(C(=O)c4ccc(F)cc4)C3)ccc2c1 (10 µM),0.0418,110% (inactive)
C=C1C(=O)O[C@@H]2/C=C(\C)CC/C=C(\C)CC[C@@H]12 [costunolide] (10 µM),0.222,78.5% (inactive)
CNC(=O)c1cc2c(cn1)[nH]c1ccccc12 (10 µM),0.241,85.5% (inactive)
N=C(N)Nc1ccc(C(=O)Oc2ccc3cc(C(=N)N)ccc3c2)cc1 [nafamostat] (10 µM),0.172,108% (inactive)
O=C(Nc1ccc(C(O)(C(F)(F)F)C(F)(F)F)cc1)c1ccc(C(F)(F)F)cc1 (10 µM),0.265,85% (inactive)
CCCCc1nc(-c2ccc(OCCCN(CC)CC)cc2)cn1-c1ccc(Oc2ccc(Cl)cc2)cc1 [azeliragon] (0.833333 µM),0.129,93% (inactive)
CCOc1ccc(Cc2nccc3cc(OCC)c(OCC)cc23)cc1OCC [ethaverine] (10 µM),0.2,100% (inactive)
Nc1ncnc2c1ncn2[C@@H]1O[C@H](CO)C[C@H]1O [cordycepin] (10 µM),-0.1,112% (inactive)
FC(F)(F)c1ccc(/C=C/c2nc(COc3ccc(CCCCn4ccnn4)cc3)co2)cc1 [mubritinib] (10 µM),-0.0917,96% (inactive)
CC1(C)S[C@@H]2[C@H](NC(=O)[C@H](NC(=O)N3CCNC3=O)c3ccccc3)C(=O)N2[C@H]1C(=O)O [azlocillin] (10 µM),-0.0252,104% (inactive)
CC(Cc1ccccc1)NCCC(c1ccccc1)c1ccccc1 (stereo not given) [prenylamine] (10 µM),0.878,19.5% (active)
Nc1ccc(S(=O)(=O)c2ccc(N)cc2)cc1 [dapsone] (10 µM),-0.179,99.5% (inactive)
COc1cccc(/C=N/N=C/c2cccc(OC)c2)c1 (10 µM),0.132,92% (inactive)
Clc1ccc(C(c2ccc(Cl)cc2)C(Cl)(Cl)Cl)cc1 (10 µM),0.0848,106% (inactive)
CC1(C)CC(=O)c2c(C(F)(F)F)nn(-c3ccc(C(N)=O)c(N[C@H]4CC[C@H](OC(=O)CN)CC4)c3)c2C1 (10 µM),0.127,108% (inactive)
CC[C@@H](C)CNCC(=O)N1CCc2sccc2[C@@H]1COc1cccc(C)c1 (10 µM),0.447,58.5% (active)
CS(=O)(=O)N1CCc2c(-c3cnc(N)nc3)nc(N3CCOCC3)nc21 (0.833333 µM),0.0917,110% (inactive)
COc1cc(OC)c(/C=C/S(=O)(=O)Cc2ccc(OC)c(OP(=O)(O)O)c2)c(OC)c1 [briciclib] (0.833333 µM),-0.0884,92% (inactive)
CCOc1ccccc1OCC1CNCCO1 (stereo not given) [viloxazine] (10 µM),0.0033,112% (inactive)

SMILES,morphology score [1],SARS-CoV-2 infection rate [2]
O=c1cc(N2CCOCC2)oc2c(-c3ccccc3)cccc12 (0.833333 µM),0.266,98.5% (inactive)
COC(=O)[C@@H](N)CCCNC(=N)N[N+](=O)[O-] (10 µM),0.125,98.5% (inactive)
CC(C)(C)NCC(O)COc1cc(Cl)ccc1Cl (stereo not given) [cloranolol] (10 µM),-0.0735,100% (inactive)
c1coc(CNc2ncnc3[nH]cnc23)c1 [kinetin] (10 µM),0.0735,104% (inactive)
NS(=O)(=O)c1ccc2c(c1)C1C=CCC1C(c1ccc(Br)cc1)N2 (stereo not given) (10 µM),-0.0557,95% (inactive)
C[n+]1ccccc1C=NO [pralidoxime] (10 µM),-0.226,116% (inactive)
Cc1cc(C(=O)Nc2cc(Oc3ccc4nc(NC(=O)C5CC5)cn4n3)ccc2C)n(C)n1 (10 µM),0.227,102% (inactive)
N=C(N)NCCC[C@@H](NC(=O)[C@@H]1CCCN1C(=O)[C@@H]1CSSCCC(=O)N[C@@H](Cc2ccc(O)cc2)C(=O)N[C@@H](Cc2ccccc2)C(=O)N[C@@H](CCC(N)=O)C(=O)N[C@@H](CC(N)=O)C(=O)N1)C(=O)NCC(N)=O [desmopressin-acetate] (10 µM),0.0379,97.5% (inactive)
CCCN(CCC)[C@H]1CCc2cccc(O)c2C1 [8-hydroxy-DPAT] (10 µM),0.0607,98.5% (inactive)
CC(C)c1ccc(CC(=O)N2CCC[C@@H](c3cccc(OC(C)(C)C(=O)O)c3)C2)cc1 (10 µM),0.109,96% (inactive)
CCOC(=O)C1=C(C)NC(C)=C(C(=O)OC)[C@@H]1c1cccc([N+](=O)[O-])c1 (racemic) [nitrendipine] (10 µM),-0.062,112% (inactive)
Nc1ccc(S(=O)(=O)Nc2ccnn2-c2ccccc2)cc1 [sulfaphenazole] (10 µM),0.178,99.5% (inactive)
CC(=O)N[C@H](Cc1ccc2ccccc2c1)C(=O)N[C@H](Cc1ccc(Cl)cc1)C(=O)N[C@H](Cc1cccnc1)C(=O)N[C@@H](CO)C(=O)N[C@@H](Cc1ccc(O)cc1)C(=O)N[C@H](CCCNC(N)=O)C(=O)N[C@@H](CC(C)C)C(=O)N[C@@H](CCCNC(=N)N)C(=O)N1CCC[C@H]1C(=O)N[C@H](C)C(N)=O [cetrorelix] (10 µM),0.394,79.5% (inactive)
C=CCN1CC[C@]23CCCC[C@H]2[C@H]1Cc1ccc(O)cc13 [levallorphan] (10 µM),-0.0532,114% (inactive)
N#Cc1ccncn1 [4-pyrimidinecarbonitrile] (10 µM),0.0783,97% (inactive)
O=C(O)CSc1nnc(Br)n1-c1ccc(C2CC2)c2ccccc12 [lesinurad] (10 µM),0.0859,95% (inactive)
COc1ccc(-c2cc3c(C)nc(N)nc3n([C@H]3CC[C@H](OCCO)CC3)c2=O)cn1 (0.833333 µM),0.0503,102% (inactive)
NS(=O)(=O)c1cc2c(cc1Cl)NCNS2(=O)=O [hydrochlorothiazide] (10 µM),0.0281,110% (inactive)
Cn1cc(C(=O)OCC2CCN(CCNS(C)(=O)=O)CC2)c2ccccc21 (10 µM),0.228,96% (inactive)
c1cc(CN2CCCCC2)cc(OCCCNc2nc3ccccc3s2)c1 [zolantidine] (10 µM),0.67,44% (active)

# Source: the supplement of paper PMC13380429
